Test results from PubChem BioAssay (EPA / NIEHS).
Records with an inconclusive call do not appear. The source made the active and inactive calls. Rule for the calls, unless noted: active = hit-call score of the fitted dose curve at least 0.9, where 1 is the maximum; inconclusive = response in the unintended direction; inactive = score below 0.9.

Columns and labels:
[1] = TOX21_p53_BLA_p2_viability: Viability Assessment in the Tox21 HCT-116 p53 Agonism Beta-lactamase Assay, Phase 2 (AID 2283591);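 note: actives lower the ATP signal meaning cytotoxicity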
Summary of the method: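 Cytotoxicity readout: CellTiter-Glo ATP luminescence, 30 min at room temperature, after the beta-lactamase read. Cells were HCT116 exposed 16 h at 37C to compounds pin-transferred at 217-fold dilution from DMSO stocks.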

[2] = biological target: Cellular tumor antigen p53 (Homo sapiens) (UniProt P04637); assay: TOX21_p53_BLA_p2_ratio: Tox21 HCT-116 p53 Agonism Beta-lactamase Assay, Ratio, Phase 2 (AID 2283592)
Sequence of Cellular tumor antigen p53 (Homo sapiens) (P04637 whole entry, looked up): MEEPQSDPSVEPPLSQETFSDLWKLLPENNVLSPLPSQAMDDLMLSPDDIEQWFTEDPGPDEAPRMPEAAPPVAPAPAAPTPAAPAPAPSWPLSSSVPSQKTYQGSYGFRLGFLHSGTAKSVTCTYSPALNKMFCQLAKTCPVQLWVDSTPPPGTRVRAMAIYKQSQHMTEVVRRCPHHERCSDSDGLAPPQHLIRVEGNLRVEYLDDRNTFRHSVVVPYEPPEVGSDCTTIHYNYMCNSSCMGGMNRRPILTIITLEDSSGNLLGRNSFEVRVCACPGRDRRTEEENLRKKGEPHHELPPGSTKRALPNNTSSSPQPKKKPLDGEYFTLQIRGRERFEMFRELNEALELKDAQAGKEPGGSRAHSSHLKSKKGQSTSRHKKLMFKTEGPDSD
Summary of the method: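 Readout: blue/green (460/530 nm) FRET emission ratio after 2 h CCF4-AM loading at room temperature, excitation 405 nm. HCT116 p53 bla cells, 16 h compound exposure at 37C, 5% CO2; agonist direction fitted against DMSO baseline.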

[3] = TOX21_p53_BLA_p3_viability: Viability Assessment in the Tox21 HCT-116 p53 Agonism Beta-lactamase Assay, Phase 3 (AID 2283593);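 note: cells exposed to compound for 16 h before reading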
Summary of the method: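 Cellular ATP was quantified by CellTiter-Glo luminescence, read after 30 min at room temperature. Beforehand, HCT116 cells (4000/well) received compound 5 h post-seeding, 217-fold diluted from DMSO, then incubated 16 h at 37C.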

[4] = biological target: Cellular tumor antigen p53 (Homo sapiens) (UniProt P04637); assay: TOX21_p53_BLA_p3_ratio: Tox21 HCT-116 p53 Agonism Beta-lactamase Assay, Ratio, Phase 3 (AID 2283596)
Summary of the method: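 Cells were seeded at 4000/well, rested 5 h at 37C, then dosed with DMSO compound solutions (217-fold dilution) for 16 h. CCF4-AM substrate was loaded for 2 h at room temperature, and the 460/530 nm emission ratio was fitted for gain of signal versus DMSO.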

[5] = TOX21_p53_BLA_p4_viability: Viability Assessment in the Tox21 HCT-116 p53 Agonism Beta-lactamase Assay, Phase 4 (AID 2283597);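 note: hits lower the luminescence signal meaning cytotoxicity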
Summary of the method: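 ATP content by CellTiter-Glo luminescence, 30 min RT, read after the beta-lactamase ratio step. Cells: HCT116, 4000/well, compound added after 5 h, exposure 16 h at 37C. Signal loss = reduced viability.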

[6] = biological target: Cellular tumor antigen p53 (Homo sapiens) (UniProt P04637); assay: TOX21_p53_BLA_p5_ratio: Tox21 HCT-116 p53 Agonism Beta-lactamase Assay, Ratio, Phase 5 (AID 2283599)
Summary of the method: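 Beta-lactamase reporter ratio (blue 460 nm over green 530 nm, 405 nm excitation) after 2 h CCF4-AM loading, in HCT-116 cells exposed 16 h at 37 C to compounds pinned at 217-fold dilution. Increases relative to DMSO baseline scored.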

[7] = TOX21_p53_BLA_p5_viability: Viability Assessment in the Tox21 HCT-116 p53 Agonism Beta-lactamase Assay, Phase 5 (AID 2283600)
Summary of the method: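 ATP luminescence (CellTiter-Glo, 30 min, RT) served as the viability read-out, with loss of signal indicating cytotoxicity. Compounds in DMSO were pinned at a 217-fold dilution onto 4000 cells/well and incubated 16 h, 37C.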

[8] = biological target: Cellular tumor antigen p53 (Homo sapiens) (UniProt P04637); assay: TOX21_p53_BLA_p4_ratio: Tox21 HCT-116 p53 Agonism Beta-lactamase Assay, Ratio, Phase 4 (AID 2283601)
Summary of the method: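 Signal is the blue/green (460nm/530nm) ratio of cleaved versus uncleaved CCF4-AM substrate, read after 2 h substrate loading. Cells were HCT116 carrying the p53-responsive beta-lactamase reporter, dosed 16 h at 37C, 5% CO2; CellTiter-Glo measured in parallel.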

[9] = test system: Brachyury (BRA) Protein Expression, Deisenroth Lab, TBXT (gene 6862); assay: CCTE_Deisenroth_DEVTOX-GLR_legacy_Bra: (Legacy) CCTE's DevTox GLR-Endo Assay Evaluation of Brachyury (BRA) Protein Expression, Deisenroth Lab (AID 2284329; active = hit-call score of the fitted dose curve at least 0.9, where 1 is the maximum; inactive = score below 0.9)
Summary of the method: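 Percent Bra-positive cells, scored by high-content imaging against a threshold of 5x BMAD over the undifferentiated control median, with the 0.2% DMSO median subtracted. RUES2-GLR cultures were dosed twice at 24 h intervals across a 48 h differentiation, at 1 nM–200 uM in ten steps, with n=4 replicates.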

[10] = CCTE_Deisenroth_DEVTOX-GLR_legacy_CellCount: (Legacy) Viability Assessment in CCTE's DevTox GLR-Endo Assay, Deisenroth Lab (AID 2284331; active = hit-call score of the fitted dose curve at least 0.9, where 1 is the maximum; inactive = score below 0.9); conditions: actives raise or lower the signal
Summary of the method: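 RUES2-GLR human pluripotent cells were seeded 24 h, then differentiated 48 h with two compound doses at 24 h intervals (10-point, 1 nM - 200 uM). Fixed nuclei were imaged and counted; bidirectional fitting versus 0.2% DMSO.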

[11] = test system: SRY-box transcription factor 17 (SOX17) Protein Expression, Deisenroth Lab, SOX17 (gene 64321); assay: CCTE_Deisenroth_DEVTOX-GLR_legacy_Sox17: (Legacy) CCTE's DevTox GLR-Endo Assay Evaluation of SRY-box transcription factor 17 (SOX17) Protein Expression, Deisenroth Lab (AID 2284341; active = hit-call score of the fitted dose curve at least 0.9, where 1 is the maximum; inactive = score below 0.9); conditions: actives raise or lower the signal
Summary of the method: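 Percent SOX17-positive cells, scored by high-content imaging as mean intensity exceeding pluripotent-control median by 5x BMAD, divided by cell count. Human RUES2-GLR endoderm differentiation, 48 h, two exposures 24 h apart, 1 nM–200 uM; DMSO-referenced bidirectional fitting.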

[12] = test system: SRY-box transcription factor 2 (SOX2) Protein Expression, Deisenroth Lab, SOX2 (gene 6657); assay: CCTE_Deisenroth_DEVTOX-GLR_legacy_Sox2: (Legacy) CCTE's DevTox GLR-Endo Assay Evaluation of SRY-box transcription factor 2 (SOX2) Protein Expression, Deisenroth Lab (AID 2284346; active = hit-call score of the fitted dose curve at least 0.9, where 1 is the maximum; inactive = score below 0.9)
Summary of the method: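 Percent Sox2-positive cells was scored by high-content imaging of 5 fields per well. Positivity cutoff was 5x BMAD over the directed endoderm control, and the DMSO median was subtracted. Cells were RUES2-GLR, dosed twice at 24-h intervals over 48 h of differentiation (1 nM-200 uM).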

[13] = test system: SRY-box transcription factor 2 (SOX2) Protein Expression, Deisenroth Lab, SOX2 (gene 6657); assay: CCTE_Deisenroth_DEVTOX-GLR_Endo_SOX2: CCTE's DevTox GLR-Endo Assay Evaluation of SRY-box transcription factor 2 (SOX2) Protein Expression, Deisenroth Lab (AID 2284412)
Summary of the method: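 Endpoint is percent SOX2-positive cells (SOX2+ count/total cells) minus 0.2% DMSO control, from high-content imaging of fixed, nuclear-stained RUES2-GLR cells. Dosing twice at 24 h intervals over 48 h differentiation, 1 nM–200 uM in 10 points.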

[14] = test system: SRY-box transcription factor 17 (SOX17) Protein Expression, Deisenroth Lab, SOX17 (gene 64321); assay: CCTE_Deisenroth_DEVTOX-GLR_Endo_SOX17: CCTE's DevTox GLR-Endo Assay Evaluation of SRY-box transcription factor 17 (SOX17) Protein Expression, Deisenroth Lab (AID 2284413; active = hit-call score of the fitted dose curve at least 0.9, where 1 is the maximum; inactive = score below 0.9)
Summary of the method: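 RUES2-GLR human pluripotent cells were seeded 24 h, then differentiated toward endoderm for 48 h with two chemical exposures 24 h apart (10-point series, 1 nM - 200 uM). Nuclei-stained fixed cells were imaged; endpoint is percent change in SOX17+ cells versus 0.2% DMSO.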

[15] = CCTE_Deisenroth_DEVTOX-GLR_Endo_CellCount: Viability Assessment in CCTE's DevTox GLR-Endo Assay, Deisenroth Lab (AID 2284420; active = hit-call score of the fitted dose curve at least 0.9, where 1 is the maximum; inactive = score below 0.9)
Summary of the method: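 Nuclei counted by fluorescence microscopy as a surrogate for cell number, expressed as percent change relative to 0.2% DMSO control. Human RUES2-GLR cells, 48 h differentiation, dosed twice; 1 nM - 200 uM series.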

[16] = test system: SRY-box transcription factor 17 (SOX17) Protein Expression, Deisenroth Lab, SOX17 (gene 64321); assay: CCTE_Deisenroth_DEVTOX-GLR_Pluri_SOX17: CCTE's DevTox GLR-Pluri Assay Evaluation of SRY-box transcription factor 17 (SOX17) Protein Expression, Deisenroth Lab (AID 2284427)
Summary of the method: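 Readout: percent SOX17+ cells (SOX17+ count/cell count) by high-content imaging of an inducible fluorescent reporter, corrected for 0.2% DMSO solvent control. RUES2-GLR cells, 48 h differentiation, dosed twice at 24 h intervals, 1 nM - 200 uM.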

[17] = test system: Brachyury (BRA) Protein Expression, Deisenroth Lab, TBXT (gene 6862); assay: CCTE_Deisenroth_DEVTOX-GLR_Pluri_BRA: CCTE's DevTox GLR-Pluri Assay Evaluation of Brachyury (BRA) Protein Expression, Deisenroth Lab (AID 2284429)
Summary of the method: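 Percent BRA+ cells (BRA+ count over total cells) by high-content imaging of fixed RUES2-GLR cultures, corrected by 0.2% DMSO control. Cells received two doses over 48-hour differentiation, 1 nM–200 uM, n=4 experiments.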

[18] = CCTE_Deisenroth_DEVTOX-GLR_Pluri_CellCount: Viability Assessment in CCTE's DevTox GLR-Pluri Assay Evaluation of Total Cell Counts, Deisenroth Lab (AID 2284430; active = hit-call score of the fitted dose curve at least 0.9, where 1 is the maximum; inactive = score below 0.9)
Summary of the method: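 Cytotoxicity readout: fluorescent nuclei counts by high-content imaging, expressed as percent change relative to 0.2% DMSO. Human RUES2-GLR pluripotent line differentiated 48 h, dosed twice at 24-h intervals across 1 nM - 200 uM (10 points).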

Measured: AC50

O=C1Cc2cc(CCN3CCN(c4nsc5ccccc45)CC3)c(Cl)cc2N1
active: [9] 3.94 µM | [10] 3.31 µM | [11] 3.91 µM | [12] 4.3 µM | [13] 6.29 µM | [14] 3.99 µM | [15] 3.31 µM | [17] 4.26 µM | [18] 4.26 µM
inactive: all other assays above
